This is a sample that favours compounds with a hit; in the whole collection about 12% have one here.
Sm TGR block: inhibitors of Schistosoma mansoni thioredoxin glutathione reductase; Q962Y6; purified TGR, DTNB reduction, TNB absorbance 405 nm; Potency, µM (titrated, usually from 114 µM), hits mostly inhibitors; 360,000 compounds, 3% hits; AID 485364; also: nearly all actives have a fitted effect of over 60% in size
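Kinetic colorimetric format: TGR-catalysed, NADPH-driven DTNB reduction monitored via TNB absorbance. Enzyme dispensed at 20 nM; compound exposure 15 min at room temperature before reaction start.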
Pf growth 48h: P. falciparum growth inhibition at 48 hours (one generation); P. falciparum luciferase growth in erythrocytes, 48 h; Potency, µM (top dose mostly 28.7 µM), hits mostly inhibitors; 310,000 compounds, 5.9% hits; AID 504832
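Read-out is firefly luciferase luminescence from an integrated reporter in P. falciparum, so falling signal marks reduced parasite growth. Infected erythrocytes were at 2% hematocrit and 0.1% parasitemia (final) in Albumax-supplemented RPMI 1640.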
SARS PLpro yeast: blocks SARS-CoV papain-like protease in a yeast assay | S. cerevisiae expressing SARS-CoV PLpro, growth rescue | Potency, µM (titrated, usually from 32.9 µM), usual class: activators | 330,000 compounds, 0.19% hits | AID 485353; calls by dose curve; also: nearly all actives have a fitted effect of over 55% in size
Pf growth 96h: P. falciparum growth inhibition at 96 hours; P. falciparum luciferase reporter growth, 96 h; Potency, µM (highest dose often 28.7 µM), usual class: inhibitors; 320,000 compounds, 6.9% hits; AID 504834
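Erythrocytes infected with luciferase-expressing P. falciparum were dispensed at 2% hematocrit and 0.05% parasitemia (final), then incubated with compounds 96 hours at 37 C in 5% CO2. Luminescence after detection reagent addition reported growth.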
Large screens that a line does not name were inactive. Unless noted, calls follow the shape of the dose curve; as a rule, active = well fitted curve in the direction sought with a large enough effect; inconclusive = small, poorly fitted or top-dose-only effect, or another doubt; inactive = no such curve, though single readings can be large; an effect the other way counts as inactive or inconclusive.

Cc1ccc(C(=O)N2CCN(c3cc4c(cc3[N+](=O)[O-])n(C)c(=O)n4C)CC2)cc1	SARS PLpro yeast 8.91µM, Pf growth 96h inconclusive
CCOc1ccc(N2C(=O)CN=C2Nc2ccccc2Cl)cc1	none
CC(C(=O)Nc1ccccc1-c1ccccc1)N1CCN(S(=O)(=O)c2ccccc2)CC1 (stereo unspecified)	Pf growth 48h 6.6µM, Pf growth 96h 9.3µM
Cc1cccc(OC(C)C(=O)N2CCCN(C)CC2)c1C (stereo unspecified)	Pf growth 96h inconclusive
Cc1ccc2nc(-c3ccc(NC(=O)CN(c4ccccc4C)S(C)(=O)=O)cc3)sc2c1	none
CCc1ccc2ncc3c(-c4ccc(F)cc4)nn(CC(=O)NCc4ccccc4)c3c2c1	none (no result: Pf growth 48h, SARS PLpro yeast, Pf growth 96h)
CCc1cc[n+](C2=C([O-])c3ccccc3C(=O)/C2=N\S(=O)(=O)c2cccs2)cc1	Sm TGR block inconclusive, Pf growth 48h 4.1µM, Pf growth 96h inconclusive
Cc1cc(C(=O)CN2CCCCC2)c(C)n1-c1ccc(F)cc1	none
O=C(COC(=O)c1cnc(Cl)c(Cl)c1)NCc1cccs1	none
CC(C)(CNC(=O)c1cc([N+](=O)[O-])ccc1N1CCC(Cc2ccccc2)CC1)N1CCOCC1	Pf growth 48h 9.3µM, Pf growth 96h inconclusive
COc1ccc(Nc2nc(C)cc(=O)[nH]2)c(OC)c1	none (no result: Pf growth 48h)
Cn1c(SCc2ccccc2Cl)nc2c([nH]c3ccccc32)c1=O	none (no result: Pf growth 48h, SARS PLpro yeast, Pf growth 96h)
COc1cc(OC)c(S(=O)(=O)Nc2ccccc2N2CCCCC2)cc1NC(C)=O	Pf growth 48h 9.3µM, Pf growth 96h 9.3µM
CCOc1ccc(C(c2c(O)cc(C)n(CCOC)c2=O)N2CCN(c3ccc(F)cc3)CC2)cc1 (stereo unspecified)	Sm TGR block 5.6µM (no result: Pf growth 48h, SARS PLpro yeast, Pf growth 96h)
COc1ccc(CNC(=O)C2CCN(C(=O)N3CCOc4ccc(Cl)cc43)CC2)cc1	none (no result: Pf growth 48h, SARS PLpro yeast, Pf growth 96h)
Cc1ccc(C)c(NC(=S)NC(NC(=O)N(C)C)C(Cl)(Cl)Cl)c1 (stereo unspecified)	Sm TGR block inconclusive, Pf growth 48h inconclusive, Pf growth 96h inconclusive
CN(C)[C@H]1C(=O)C(C(=O)NCN2CCCC2)=C(O)[C@]2(O)C(=O)C3=C(O)c4c(O)cccc4[C@](C)(O)[C@H]3C[C@H]12	Pf growth 96h inconclusive (no result: Sm TGR block, SARS PLpro yeast)
Cc1ccc(-n2sc3ccccc3c2=O)cc1S(=O)(=O)N1CCCCC1	Pf growth 48h 2.62µM, Pf growth 96h 4.15µM
CCC/C(O)=C1\C(=O)CCCC1=NCCc1c(C)[nH]c2ccccc12	none
COc1ccc(NC(=O)CN2CCN(c3c(C)cc(C)cc3C)CC2)cc1	Pf growth 96h inconclusive
COc1ccc(-c2nc(CCNC(=O)Cc3ccc(F)cc3)cs2)cc1	none (no result: Pf growth 48h, SARS PLpro yeast, Pf growth 96h)
COc1ccc(NC(=O)c2c3c(nc4ccccc24)CCN(Cc2ccccc2)C3)c(OC)c1	Pf growth 48h 7.38µM, Pf growth 96h 9.28µM
O=C(CF)NC(NC(=S)Nc1cccc([N+](=O)[O-])c1)C(Cl)(Cl)Cl (stereo unspecified)	Sm TGR block inconclusive
O=C(CSCC(=O)NC1CC1)Nc1ccc2ccccc2c1	Pf growth 48h 13.1µM, Pf growth 96h inconclusive
COc1ccc(OC)c(NC(=O)Cn2nc3c(cc2=O)CCCC3)c1	none (no result: Pf growth 48h, SARS PLpro yeast, Pf growth 96h)
CCN(CC)Cc1c(O)ccc2c1O/C(=C\C=C\c1ccccc1)C2=O	Sm TGR block inconclusive, Pf growth 48h inconclusive, Pf growth 96h inconclusive
O=C(O)c1cc2nc(-c3ccccc3)cc(-c3ccccc3)n2n1	Pf growth 48h inconclusive, Pf growth 96h inconclusive
Cc1ccc(C(C(=O)NC2CCCCC2)N2CCCC2)cc1 (stereo unspecified)	Pf growth 96h inconclusive
CC1(C)CC(NC(=O)c2cccc(S(=O)(=O)Nc3cccc(Cl)c3)c2)CC(C)(C)N1	Pf growth 48h 13µM, Pf growth 96h 4.7µM
CCCCn1c(N)c(C(=O)NCCN2CCOCC2)c2nc3ccccc3nc21	Pf growth 48h inconclusive
O=C(Nc1ccc(Nc2ccccc2)cc1)C(Cl)Cl	none
COCCNC(=O)c1c(N)n(Cc2ccco2)c2nc3ccccc3nc12	Sm TGR block 40µM, Pf growth 48h 13µM, Pf growth 96h 13µM
CCOC(=O)CCc1c(C)c2ccc(OCC(=O)N(CC)CC)c(C)c2oc1=O	Pf growth 48h 10.4µM (no result: Pf growth 96h)
CC(C)Cc1nc2oc3c(NCC4CCCO4)ncnc3c2c2c1CCC2 (stereo unspecified)	Pf growth 48h inconclusive, Pf growth 96h 4.7µM
O=C(N/N=C(\c1ccccc1)c1cccnc1)c1cccc(F)c1	Pf growth 48h 1.9µM, Pf growth 96h inconclusive
O=C1C2C3C=CC(C4CC34)C2C(=O)N1/N=C/c1ccc(-c2ccc(Cl)cc2[N+](=O)[O-])o1 (stereo unspecified)	none (no result: Pf growth 48h)
CCOC(=O)c1c(NC(=O)c2ccco2)n(C2CCCCC2)c2nc3ccccc3nc12	Sm TGR block inconclusive, Pf growth 48h inconclusive, Pf growth 96h 10µM
COc1ccc(NC(=O)[C@H](CCS(C)(=O)=O)N2Cc3ccccc3C2=O)c(OC)c1	Pf growth 96h 9.3µM (no result: Pf growth 48h)
Cc1nc(CCNC(=O)CC2C(=O)NCCN2Cc2ccc(F)cc2)sc1C (stereo unspecified)	Sm TGR block 20µM, Pf growth 96h inconclusive
CCc1nnc(NC(=O)CSc2ccc(-c3ccco3)nn2)s1	Sm TGR block 7.1µM
CCN1CCN(Cc2nc3ccc([N+](=O)[O-])cc3c(=O)n2-c2ccccc2F)CC1	none
Cc1ccc(OCCC(=O)N(CCC(C)C)c2c(N)n(Cc3ccccc3)c(=O)[nH]c2=O)cc1	Pf growth 48h 10.4µM, Pf growth 96h inconclusive
CC(C)CCN(C(=O)CCSc1ccc(F)cc1)c1c(N)n(Cc2ccccc2)c(=O)[nH]c1=O	Pf growth 48h 9.28µM, Pf growth 96h inconclusive
O=C1C(Cl)=C(Nc2ccccc2O)C(=O)N1CCc1ccccc1	Sm TGR block 28µM
COc1ccc(S(=O)(=O)Cc2ccc(C(=O)N3CCN(c4cc(C)ccc4C)CC3)o2)cc1	Pf growth 96h 4.65µM
O=C(NC1CCN(Cc2ccccc2)CC1)c1cccc(S(=O)(=O)Nc2ccc(Br)cc2)c1	Pf growth 48h 12µM, Pf growth 96h inconclusive
O=C(COC(=O)COc1ccc(Cl)cc1Br)NC1CC1	none (no result: Sm TGR block, Pf growth 48h, Pf growth 96h)
COC(=O)c1ccc(C23CC4(C2)[C@H](CN(Cc2ccc(C(F)(F)F)cc2)[C@@H]4c2ccccc2)C3c2ccccc2)cc1 (stereo partly specified)	Pf growth 48h inconclusive, Pf growth 96h inconclusive
COc1cccc(CN2CC(C(=O)NCc3ccc(Cl)s3)CCC2=O)c1 (stereo unspecified)	Pf growth 48h inconclusive
O=C(CCN1CCOCC1)Nc1ccc2c(c1)CCC2	Pf growth 96h 3.7µM
C#CCOCCOCCOCCNc1nc(N2CCOCC2)nc(N2CCN(C(=O)[C@H](Cc3ccc(O)cc3)n3cc([C@@H](N)CC(C)C)nn3)CC2)n1	Pf growth 48h 5.2µM, Pf growth 96h 12µM
CNc1ccc(C(=O)N2CCN(S(=O)(=O)c3ccc4c(c3)OCCCO4)CC2)cc1[N+](=O)[O-]	Pf growth 48h inconclusive, Pf growth 96h 11.7µM
CCOC(=O)c1cnc(-n2nc(C)cc2C)nc1Nc1ccc(O)cc1	Pf growth 48h inconclusive, Pf growth 96h 2.6µM
Nc1nsnc1C(=O)NCCO	Pf growth 96h 2.3µM
Cc1ccc(-n2c(C)cc(C(=S)N3CCOCC3)c2C)cc1C	Pf growth 48h inconclusive, Pf growth 96h 10µM
Cc1ccc(-c2cc(C(F)F)n3ncc(C(=O)N4CCN5CCCC5C4)c3n2)cc1 (stereo unspecified)	Pf growth 48h 12µM (no result: Pf growth 96h)
Clc1ccc(Nc2ncnc3ccc(Br)cc23)cc1	Pf growth 48h 7.38µM, Pf growth 96h 4.15µM
COc1cc(/C=N/N2CCN(C3c4ccccc4-c4ccccc43)CC2)ccc1O	Pf growth 48h inconclusive, Pf growth 96h inconclusive
CC(=O)N1C=Cc2c(c(C)c3c([nH]c4ccccc43)c2C)C1	Pf growth 48h 1.85µM
COc1ccc(-n2c(SCC(=O)Nc3cc(C)cc(C)c3)nc3c(oc4ccccc43)c2=O)cc1	none (no result: Pf growth 48h, SARS PLpro yeast, Pf growth 96h)

Source: PubChem
